Results taken from PubChem BioAssay AID927 (National Center for Advancing Translational Sciences (NCATS), 2007).
The whole screen tested about 60,000 compounds, of which about 65 (0.1%) were called active. The call rests on the fitted dose curve; in most records, active means well fitted inhibition curve with a large enough effect; inconclusive means small, poorly fitted or top-dose-only effect; inactive means no such curve, though single readings can be large or run the other way. Only a selection was taken, and actives are over-represented in it overall.

Each molecule was assayed against Ubiquitin carboxyl-terminal hydrolase 2 (Homo sapiens) (UniProt O75604) (assay: qHTS Assay for Inhibitors of Ubiquitin-specific Protease USP2a). Conditions: USP2a enzymatic assay; Potency: qHTS inhibition; series mostly up to 38.3 µM; activity change, negative = inhibition: at the top concentration.
Chain of Ubiquitin carboxyl-terminal hydrolase 2 (Homo sapiens) (O75604 whole entry, looked up): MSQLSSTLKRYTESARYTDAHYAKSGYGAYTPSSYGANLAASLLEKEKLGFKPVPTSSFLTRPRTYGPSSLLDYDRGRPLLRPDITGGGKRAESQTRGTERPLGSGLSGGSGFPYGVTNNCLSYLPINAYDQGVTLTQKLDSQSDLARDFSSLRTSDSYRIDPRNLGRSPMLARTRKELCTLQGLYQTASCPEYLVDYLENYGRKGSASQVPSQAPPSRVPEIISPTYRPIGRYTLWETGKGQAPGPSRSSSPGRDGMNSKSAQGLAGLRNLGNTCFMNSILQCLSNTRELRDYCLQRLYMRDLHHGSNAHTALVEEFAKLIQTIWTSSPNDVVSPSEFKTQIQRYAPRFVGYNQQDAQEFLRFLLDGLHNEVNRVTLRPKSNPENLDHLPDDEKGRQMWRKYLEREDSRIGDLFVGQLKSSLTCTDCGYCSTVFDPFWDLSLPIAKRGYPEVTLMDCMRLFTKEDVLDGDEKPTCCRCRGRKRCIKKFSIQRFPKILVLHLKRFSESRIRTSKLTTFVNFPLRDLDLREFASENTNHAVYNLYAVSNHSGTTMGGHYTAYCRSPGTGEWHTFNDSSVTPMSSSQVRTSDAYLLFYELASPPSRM
Source text: NIH Molecular Libraries Screening Centers Network [MLSCN]
NIH Chemical Genomics Center [NCGC]
PI Name: Nicholson, Ben. Progenra Inc, Malvern, PA
Homeostasis of cellular proteins is maintained through a combination of synthesis and degradation. The pathway that accounts for the majority of protein degradation is the ubiquitin-proteasomal pathway. Ubiquitin (Ub) is highly conserved in all cells and the generation of a multi-Ub chain typically targets proteins for degradation by the proteasome. However, ubiquitination is highly reversible and dynamic. Deubiquitination, the reverse process, is catalyzed through the action of enzymes referred to as isopeptidases or deubiquitinating enzymes (DUBs). This group of enzymes is collectively responsible for maintaining adequate pools of free ubiquitin and regulating the ubiquitination status of cellular proteins. The class of DUBs referred to as the ubiquitin-specific proteases (USP) family functions endoproteolytically to cleave Ub chains from a wide range of protein substrates. USP2a deubiquitinates fatty acid synthase (FASN) which has recently been identified as an emerging oncology target. To identify inhibitors of USP2a a cell-free assay was employed.
The reporter enzyme chosen is phospholipase A2 (PLA2), which has an absolute requirement for a free amino terminus. Thus, fusion of a UBL to the N-terminus of PLA2 inactivates PLA2. When the UBL-PLA2 reporter enzyme is cleaved by USP2, the activated reporter can subsequently act on its substrate, which is the commercially available NBD C6-HPC (Invitrogen). Thus, this coupled assay gives a fluorescent read-out, which is generated through the cleavage of the PLA2 reporter enzyme. The assay, developed by Progenra, Inc. uses Ub-PLA2 and USP2a at near equal and low (nM) amounts and has been licensed for sale by LifeSensors, Inc. as the Ub-IsoPro1 kit.
NCGC Assay Protocol Summary:
The assay buffer, prepared fresh at the day of the assay, contains 20mM Tris-HCl pH 8.0, 2mM CaCl2, 2mM beta-Mercaptoethanol, 0.1% DMSO. 3ul of 40nM (20nM final) USP2 core, which is stored on ice, is dispensed into a medium-binding black solid Kalypsys 1,536 well plate using the Kalypsys dispenser. The assay plate is then pinned with 23nL compound with the Kalypsys pintool in columns 5-48. The controls are pinned as follows: column 1&2 two-fold dilutions of 2M NEM in duplicate; column 3 DMSO; column 4 2M NEM (final concentration 38.2mM). The assay plate is incubated at RT for 30min. Subsequently, 3uL of 40nM (20nM final) Ub-PLA2 and 40uM (20uM final) NBD C6-HPC (stored on ice and protected from light) were dispensed into the plate using the Kalypsys dispenser. Plates were read immediately (0 Hour) on an Envision (Perkin Elmer) plate reader using the following wavelengths Ex 460nm /Em 535nm. Then, the assay plates were incubated for 2.5 hours and read again on the Envision using the same settings
Data were normalized to the to AC100 inhibition (NEM). Concentration-response curves were fitted to the normalized data and the concentration-response curves were then classified based on curve quality (r2), response magnitude and degree of measured activity. The time zero reading was used to flag fluorescence artifacts.
Keywords: ubiquitination, deubiquitination, proteases, profluorescent, MLSMR, MLSCN, NIH Roadmap, qHTS, NCGC
Further: nearly all actives have a fitted effect of over 60% in size.

Activity change, negative = inhibition, inactive:
Nc1nc2[nH]c(=O)c(=O)[nH]c2c(=O)[nH]1 -4.69%, CC(C)c1nnc(NC(=O)C2CCCN2S(=O)(=O)c2ccc(Cl)cc2)s1 (stereo unspecified) 9%, C=CCn1c(CSc2nc3ccccc3s2)nnc1SCC(=O)NCc1ccco1 22.9%, Cc1nonc1NC(=O)c1ccccc1Br 4.87%, CCCNc1ncnc2sc(C)c(C)c12 -3.55%, CCc1ccc2oc(=O)cc(CN3CCCCC3C)c2c1 (stereo unspecified) -29%, CCOC(=O)[C@H]1CCC[C@@H](NS(=O)(=O)c2ccc(NC(C)=O)cc2)C1 5.45%, CC1CCN(C(=O)Cn2cc(C(=O)c3ccco3)c3ccccc32)CC1 184%, Cc1ccc(C)c(NC(=O)C2CC(=O)N(C(C)C)C2)c1 (stereo unspecified) 0.265%, O=C1NS(=O)(=O)c2ccccc21 36%, O=S(=O)(NCc1ccc2c(c1)OCO2)c1cccc2nsnc12 -1.28%, C=C[C@](C)(O)CCC1C(=C)CCC2[C@@](C)(CO)CCC[C@@]12C (stereo partly specified) 1.55%, Cc1cc(=O)n2nc(N3CCCC(C(=O)N4CCN(C)CC4)C3)sc2n1 (stereo unspecified) -6.44%, CC(=O)Oc1c2c(c3c(c1CC=C(C)C)O[C@@]14C(=CC5CC1C(C)(C)OC4(C/C=C(\C)C(=O)O)C5=O)C3=O)OC(C)(CCC=C(C)C)C=C2 (stereo partly specified) 48.5%, CC(=O)NC1CC2CCCC(C1)N2CC(=O)Nc1ccccc1 (stereo unspecified) 6.5%, CCN(CC)S(=O)(=O)c1ccc(NC(=O)CN(c2cccc(F)c2)S(C)(=O)=O)cc1 25.7%, COC1C[C@@H](O[C@@H]2C(C)C(=O)OC(C)C(C)C(O)C(C)C(=O)[C@@]3(CO3)CC(C)C(OC3OC(C)CC(N(C)C)C3O)C2C)OC(C)[C@@H]1O (stereo partly specified) 9.14%, CN1CCC2(CC1)CCN(S(=O)(=O)c1ccccc1)CC2 -6.81%, CC(Sc1nncs1)C(=O)NCc1ccc2c(c1)OCO2 (stereo unspecified) -8.75%, CCCn1c(O)c(CN2CCCC(C)C2)c(C)c(C#N)c1=O (stereo unspecified) 4.37%, CN1CC(=O)N=C1N 6.52%, Cc1ccc2c(CSc3nncs3)cc(=O)oc2c1 35.6%, COCCCN1C(=O)c2ccc(C(=O)Nc3ccc(OC)cc3OC)cc2C1=O 13.4%, c1cncc(CNc2ccnc(-c3ccc4c(c3)OCO4)n2)c1 23.9%, O=c1c(O)c(-c2ccc(O)cc2)oc2ccccc12 55.6%, Cc1cccc(C(=O)Nc2ccc(CC(=O)O)cc2)c1 3%, Cc1ccc(N(C(=O)CC2NC(=O)NC2=O)C2(C(=O)NC3CCCC3)CCCCC2)cc1 (stereo unspecified) 14%, CCOC(=O)C(CCOc1cccc(CC)c1)C(=O)OCC -5.22%, CC(C)=CCC/C(C)=C/CC/C(C)=C/CC/C(C)=C/CO -13.7%, O=C1CCC(=O)N1CCOP1(=O)COc2ccccc2OC1 -1.14%, CN(Cc1ccco1)c1ncncc1-c1ccoc1 -5.34%, CCOC(=O)Cc1csc(NC(=O)C(C)(C)C)n1 4.85%, Cc1cc(NC(=O)CSc2nnc(-c3ccc(Cl)s3)o2)no1 2%, COc1ccc(CCC(=O)c2c(O)cc(OC3OC(CO)C(O)C(O)C3O[C@@H]3OC(C)C(O)C(O)C3O)cc2O)cc1O (stereo partly specified) -9.52%, O=C(NCc1ccc2c(c1)OCO2)c1cc2c(s1)CS(=O)(=O)C2 39.2%, O=C(CN1CCOCC1)Nc1c(-c2ccccc2)c2cc(Br)ccc2[nH]c1=O 21.4%, CC1(C)OC2CO[C@]3(COS(N)(=O)=O)OC(C)(C)OC3C2O1 (stereo partly specified) -7.19%, CC(C)NC(=O)N1CCC2(CC1)CCN(C(=O)c1cccn1C)CC2 8.09%, CCOC(=O)N1CCN(C(=O)CN(c2ccc(C)c(C)c2)S(=O)(=O)c2ccccc2)CC1 18.3%, CCOc1ccccc1N(CC(=O)Nc1ccccc1C(=O)OC)S(C)(=O)=O -1.62% [at 7.66 µM], Cn1cc(-c2nc3cnc(N4CCNCC4)nc3n(CCC#N)c2=O)c2ccccc21 212%, C/C=C(/C)C(=O)OC1Cc2c(ccc3ccc(=O)oc23)OC1(C)C (stereo unspecified) -1.14%, Cc1ccccc1-c1nc(N(C)Cc2ccco2)c2ccccc2n1 -9.88%, CC(=O)Nc1ccn(Cc2c(F)cccc2Cl)n1 11.9%, C=C1C([C@@]2(C)C(OC(C)=O)CC(=O)O[C@@](C)(COC(C)=O)C2CC(=O)OC)C(OC=O)C(OC(=O)C(O)C(C)CC)[C@]2(C)C(c3ccoc3)CC(=O)C12O (stereo partly specified) 40.3%, CC12C(=O)N(n3cnnc3)C(=O)C1C1C=CC2C1 (stereo unspecified) 0.802%, CC(=O)OCC(=O)[C@@]1(O)CCC2C3CCC4=CC(=O)CC[C@]4(C)C3C(=O)C[C@]21C (stereo partly specified) -9.52%, Cc1nn(C)c(C)c1S(=O)(=O)N1CCc2ccccc21 2.65%, Cc1c(NC(=O)Nc2ccccc2Cl)sc(=S)n1C -28.8%, O=C(Oc1cc(OC(=O)c2ccccc2)c2c(c1)OC(c1ccc(OC(=O)c3ccccc3)c(OC(=O)c3ccccc3)c1)[C@@H](OC(=O)c1ccccc1)C2)c1ccccc1 (stereo partly specified) 5.9%, CCCN1Cc2cccc(C(=O)NCc3ccccc3)c2C1=O 6.55%, CCC1(C)Cc2c(sc3nc4n(c(=O)c23)CCCS4)CO1 (stereo unspecified) 20%, CCC(CCC(C)C1CCC2C3CC=C4CC(O)CC[C@@]4(C)C3CC[C@@]12C)C(C)C (stereo partly specified) -2.58%, COc1ccc(CNC2CCCCC2)cc1 6.59%, CC(=O)OC1CCC2(O)CC1(C)CCC1C2CC1(C)C (stereo unspecified) 6.57%, Cc1nnc(SCC(=O)NCCOc2ccc(Cl)cc2)n1-c1ccccc1 7.14%, COc1ccc(N2CCN(CCNC(=O)c3nnc(Cc4c(F)cccc4Cl)o3)CC2)cc1 15.6%, O=c1c2ccccc2oc2nc(C3CCCCC3)n(Cc3ccco3)c(=O)c12 0.85%, COc1ccc(OC)c(NC(=O)CSc2nc(N)c(-c3ccccc3)c(=O)[nH]2)c1 3.67%, CCOC(=O)C1Cn2c(nc3c(c2=O)C(C)(CC)Cc2ccccc2-3)S1 (stereo unspecified) -7.77%, CN(C)c1cc(N)c2ccccc2n1 (tested in a mixture with another compound) -5%, Oc1cc(O)c2c(c1)OC(c1ccc(O)c(O)c1)C(O)C2 (stereo unspecified) 12.9%, CC1(C)Cc2ccccc2-c2nnc(-c3cccc(O)c3)n21 -2.73%, CC1(C)C(=O)Nc2ccccc2N1C(=O)COC(=O)Cn1cnc2ccccc2c1=O 4.1%, CC1CC[C@@]23CCC4(C)[C@@]5(C)CCC6C(C)(C)C(O)CC[C@@]6(C)C5C=C[C@@]4(OC2=O)C3C1C (stereo partly specified) 5.73%, O=C(NC1CCN(Cc2ccccc2)CC1)c1ccccc1F 6.93%
